Sampled rows, rich in hits. Any-hit rate of the full collection: about 2.2%.
M1 antag: blocks human M1 muscarinic receptor. 1.3% of 360,000 active. CHO-K1 hM1, Fluo-8 calcium fluorescence, ACh EC80 antagonist. inhibition, % at 3 µM. P11229;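 active means percent inhibition above its own plate's cutoff, namely the mean of that plate's compound wells plus 3 SD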;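 further: peak over basal fluorescence ratio during 140 s after agonist addition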
CHRM4 PAM: potentiates acetylcholine response at human M4 receptor | activation, % at 3 µM | P08173 | CHO-K1 hM4/Gqi5, Fluo-8 calcium fluorescence, ACh EC20; 0% = ACh EC20, 100% = maximal ACh | 0.4% of 360,000 active;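 active means activation above its plate's cutoff, the mean activation of sample wells plus 3 SD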
Target sequence (P08173 whole entry, looked up): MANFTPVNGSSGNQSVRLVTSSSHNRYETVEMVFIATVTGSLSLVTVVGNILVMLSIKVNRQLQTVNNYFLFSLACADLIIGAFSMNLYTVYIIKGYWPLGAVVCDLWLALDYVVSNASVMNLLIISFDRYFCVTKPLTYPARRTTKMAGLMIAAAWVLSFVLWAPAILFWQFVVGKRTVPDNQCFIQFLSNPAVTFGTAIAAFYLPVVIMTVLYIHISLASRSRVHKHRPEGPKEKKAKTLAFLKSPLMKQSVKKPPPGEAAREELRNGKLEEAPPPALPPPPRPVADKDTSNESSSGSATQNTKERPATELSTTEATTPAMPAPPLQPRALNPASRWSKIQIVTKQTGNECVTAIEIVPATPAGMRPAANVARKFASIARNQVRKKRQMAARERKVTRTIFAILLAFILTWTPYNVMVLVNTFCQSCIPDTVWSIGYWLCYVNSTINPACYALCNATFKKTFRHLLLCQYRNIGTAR
M1 PAM: potentiates human M1 receptor response to acetylcholine | CHO-K1 hM1, Fluo-8 calcium fluorescence, ACh EC20; 0% = ACh EC20, 100% = maximal ACh | 0.088% of 360,000 active | activation, % at 3 µM | P11229; in the data active means activation above about 19%, passing the limit was not always enough
M4 antag: CHRM4 antagonism in calcium assay; P08173; CHO-hM4 cells, ACh EC80, Fluo-8 calcium fluorescence; AID 624125; inhibition, % at 3 µM; 0.73% of 360,000 active;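 active means inhibition above its plate's cutoff, the mean inhibition of sample wells plus 3 SD, cut at about 27% in these data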
M1 ag: activates human CHRM1 receptor; P11229; CHO-K1 hM1, Fluo-8 calcium fluorescence, agonist mode; 0% DMSO, 100% acetylcholine EC100; activation, % at 3 µM; 0.33% of 360,000 active; AID 588814;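 active means activation above the run's mean compound activation plus 3 SD, cut at about 16% in these data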;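 further: peak over basal fluorescence ratio within a 140 s kinetic read after compound addition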
M4 ag: agonists of human muscarinic M4 receptor (CHRM4); AID 624127; 0.14% of 360,000 active; CHO-K1 hM4/Gqi5, Fluo-8 calcium fluorescence; vehicle 0%, full acetylcholine response 100%; activation, % at 3 µM;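 active means activation above the run mean over all test wells plus 3 SD, cut at about 32% in these data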;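 further: peak over basal fluorescence ratio per well then scaled between controls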
Each line names hits and unclear results; the compound was inactive in the other large screens.

COc1ccc(N2CC(O)(c3ccc(OC(F)F)cc3)[N+]3=C2CCCC3)cc1 (configuration not stated)	M1 antag 42.2
C/C(=N\NC(=O)CO/N=C(\C)c1cccs1)c1ccc(N)cc1	M4 antag 29
CC1(NC(=O)c2cc(-c3cccs3)nn2-c2ccccc2)CCS(=O)(=O)C1 (configuration not stated)	none
COc1ccc(NC(=O)N(C)C[C@H]2Oc3c(NC(=O)Nc4ccc5c(c4)OCO5)cccc3C(=O)N([C@H](C)CO)C[C@@H]2C)cc1	none
CC(C)(C)OC(=O)CNC(=O)c1[nH]cnc1C(=O)NCCCCCN	none
CCOC(=O)c1c(-c2ccsc2)csc1N	none
CC(=O)Oc1ccc(N2C(=O)C3C4C=CC(CO)(O4)C3C2=O)cc1 (configuration not stated)	none
CCCC(=O)N1CCN(c2ccc(NC(=O)c3cccs3)cc2Cl)CC1	none
COc1cc(-c2cc(C(=O)Nc3ccccc3N3CCOCC3)c3ccccc3n2)cc(OC)c1OC	none
CCCCc1nc2cc(C(=O)NCc3nccn3CC)ccc2o1	M1 antag 87.2, M4 antag 32.4
Cc1ccc(N2C(=O)c3cccc4c(N)ccc(c34)C2=O)c2cccnc12	M1 ag 29
O=C(/C=C/c1ccc(Cl)c([N+](=O)[O-])c1)Nc1ccc(NC(=O)c2ccco2)cc1	none
Cc1ccc(OC(=O)CCS(=O)(=O)c2ccc(C)cc2)cc1	CHRM4 PAM 17.5, M1 PAM 25.3
Cc1ccc(COc2ccc(CNCCCN3CCCCCC3=O)cc2)cc1	M1 antag 46
C[C@H](CO)N1C[C@H](C)[C@@H](CN(C)Cc2ccc(Cl)c(Cl)c2)Oc2c(NC(=O)Cc3ccccc3)cccc2C1=O	M4 antag 31
COC(=O)c1cc[n+](CC(=O)c2ccccc2)cc1	M1 ag 30
Cc1cccc2cc3c(N)c(C(=O)Nc4ccc(N5CCOCC5)cc4)sc3nc12	none
CC(C)C(=O)Nc1ccc(N2CCCC2)cc1	M4 antag 30
CC1CN(C(C)C)C(C)CC1OC(=O)c1ccccc1 (configuration not stated)	none
CCOc1ccc(NCc2cccn2-c2nnc(N3CCC(C(=O)NCCCN4CCCCC4C)CC3)s2)cc1 (configuration not stated)	M1 antag 53.5
CCCCc1c(-c2ccccc2OC)ncn1CCc1ccccc1OC	none (no result: M1 antag, M1 PAM, M1 ag)
CCCCCCCCCCCCCCCC[N+](C)(C)CCl	M1 antag 43, M4 antag 35
CCc1noc(C)c1C(=O)Nc1nc(-c2ccc(OC)cc2)cs1	M1 antag 36.6
Cc1[nH]c(=O)[nH]c(=O)c1CSc1nnc([C@H](CC(C)C)NC(=O)OC(C)(C)C)o1	none
Cc1cccc(NCc2cc(Cl)ccc2O)n1	none
O=C(CC1C(=O)NCCN1Cc1ccc(F)cc1)NC1CCCCCCC1 (configuration not stated)	M4 antag 45
Cc1ccc(Cn2nc(C)c(NC(=O)CCCn3nc([N+](=O)[O-])c(Cl)c3C)c2C)cc1	M1 PAM 21
O=C(COC(=O)C1CC1)Nc1ccc(Oc2ccccc2)cc1	none
COc1ccccc1N1CCN(C(=O)c2sc3ncnc(N4CCN(c5ccccn5)CC4)c3c2C)CC1	none
COc1ccc(N2C(=O)S[C@@H]3CS(=O)(=O)C[C@@H]32)cc1	none
CCN(CC)C(=O)c1cccc(-c2csc(C(C)(O)c3cccc(OC)c3)n2)c1 (configuration not stated)	none
Cn1ncc(Br)c1C(=O)Nc1ccc(Br)cn1	none
COc1ccccc1OCC(=O)Nc1cccc(-c2nnc(-c3ccco3)o2)c1	M1 antag 24
NS(=O)(=O)c1ccc(N=Nc2c(O)ccc3ccccc23)cc1	none
CC(C)C[C@H](NC(=O)c1nc[nH]c1C(=O)NCCCCCNC(=O)OC(C)(C)C)C(=O)OC(C)(C)C	M1 antag 60.5, M4 antag 49.7
C[N+](C)(C)CCOC(=O)C1(c2ccccc2)CCCC1	M1 antag 99, M4 antag 97
Cc1cc(OCCn2ccnc2)cc(C(C)C)c1	M1 antag 74
O=C1NCC(COCC2CC=CCC2)O1 (configuration not stated)	CHRM4 PAM 28
Cc1ccc(C(=O)NNC(=S)NC(=O)c2ccccc2)cc1	M1 antag 52, M4 antag 28, M1 ag 52, M4 ag 130
COc1ccc(COc2cc(-c3cccc(OC)c3)nc3ccc(NC(=O)c4ccc(N(C)C)cc4)cc23)cc1	M1 antag 40
CC(NC(=O)Cc1cccs1)C(c1cccs1)N1CCOCC1 (configuration not stated)	CHRM4 PAM 36
O=C(NCC(c1ccco1)N1CCCC1)c1ccc(S(=O)(=O)Nc2ccccc2F)cc1 (configuration not stated)	M1 antag 65.5
OC1(c2cccs2)CN(c2ccc(Br)cc2)C2=[N+]1CCCS2 (configuration not stated)	M4 antag 27.1
Cc1cc(C)nc(NC2=NCC(=O)N2c2cc(Cl)cc(Cl)c2)n1	none
COc1cccc(OC)c1C(=O)Nc1ccc(N2CCCC2)cc1	M1 antag 31
CCn1c(SC(C)C(=O)Nc2nnc(C)s2)nnc1-c1ccco1 (configuration not stated)	none
CCCCNc1ccc2c3c(cccc13)C(=O)N(CCCC)C2=O	M1 antag 90, M4 antag 81, M1 ag 296, M4 ag 267
COc1ccc(S(=O)(=O)N(CC(=O)NN=C2CCN(C)CC2)c2ccc(C)cc2)cc1OC	none
Cn1c(-c2ccccc2)cnc1NCc1cccc([N+](=O)[O-])c1	M1 antag 36
S=C(NCc1ccccc1)N1CCN(c2cccc(Cl)c2)CC1	none
O=C(CCN1C(=O)COc2ccccc21)NCCCN1CCCC1	none
CN(C(=O)COC(=O)c1nc(-c2ccccc2)n(-c2ccccc2)n1)C1CCS(=O)(=O)C1 (configuration not stated)	M1 antag 64.3
O=C1COc2ccc(S(=O)(=O)N3CCCCCC3)cc2N1	none
CCCOc1ccc(C(CC(=O)O)NC(=O)C(c2ccccc2)c2ccccc2)cc1 (configuration not stated)	none
COc1cc(C(=O)NC(=S)NNC(=O)c2ccc3c(c2)OCO3)cc(OC)c1OC	M1 ag 17
C[N+]1(CCOC(=O)C2(c3ccccc3)CCCC2)CCCCC1	M1 antag 100, M4 antag 97
COc1ccc(C)cc1Nc1n[n+](-c2ccccc2)c(-c2c(OC)ccc3ccccc23)s1	M1 antag 31.3
CC(C)C(=O)Nc1ccc(N2CCN(c3ccc(F)cc3)CC2)cc1	none
CCOC(=O)c1ccc(N2CN(CCc3ccccc3)CNC2=S)cc1	none
COc1ccc(C[C@@H]2CN3C(=NC[C@@H]3Cc3ccc(O)cc3)N2C[C@H](C)NC(=O)CCC2CCCCC2)cc1	M1 antag 48, M4 antag 28

Bioassay records deposited in PubChem BioAssay by The Scripps Research Institute Molecular Screening Center.
